Cav32 inh = Cav3.2 calcium influx blockers – cell-based, Fluo-4 calcium fluorescence, FDSS, MLSMR library, primary screen; 4% of 100,000 active; Voltage-dependent T-type calcium channel subunit alpha-1H (Homo sapiens), O95180; Cav3.2-expressing cells; stronger effect = lower value; B-score at 10 µM;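 active = single-dose well whose peak fluorescence ratio is a statistical outlier from its plate by either plate-standardised score or position-corrected B-score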
Target sequence (O95180 whole entry, looked up): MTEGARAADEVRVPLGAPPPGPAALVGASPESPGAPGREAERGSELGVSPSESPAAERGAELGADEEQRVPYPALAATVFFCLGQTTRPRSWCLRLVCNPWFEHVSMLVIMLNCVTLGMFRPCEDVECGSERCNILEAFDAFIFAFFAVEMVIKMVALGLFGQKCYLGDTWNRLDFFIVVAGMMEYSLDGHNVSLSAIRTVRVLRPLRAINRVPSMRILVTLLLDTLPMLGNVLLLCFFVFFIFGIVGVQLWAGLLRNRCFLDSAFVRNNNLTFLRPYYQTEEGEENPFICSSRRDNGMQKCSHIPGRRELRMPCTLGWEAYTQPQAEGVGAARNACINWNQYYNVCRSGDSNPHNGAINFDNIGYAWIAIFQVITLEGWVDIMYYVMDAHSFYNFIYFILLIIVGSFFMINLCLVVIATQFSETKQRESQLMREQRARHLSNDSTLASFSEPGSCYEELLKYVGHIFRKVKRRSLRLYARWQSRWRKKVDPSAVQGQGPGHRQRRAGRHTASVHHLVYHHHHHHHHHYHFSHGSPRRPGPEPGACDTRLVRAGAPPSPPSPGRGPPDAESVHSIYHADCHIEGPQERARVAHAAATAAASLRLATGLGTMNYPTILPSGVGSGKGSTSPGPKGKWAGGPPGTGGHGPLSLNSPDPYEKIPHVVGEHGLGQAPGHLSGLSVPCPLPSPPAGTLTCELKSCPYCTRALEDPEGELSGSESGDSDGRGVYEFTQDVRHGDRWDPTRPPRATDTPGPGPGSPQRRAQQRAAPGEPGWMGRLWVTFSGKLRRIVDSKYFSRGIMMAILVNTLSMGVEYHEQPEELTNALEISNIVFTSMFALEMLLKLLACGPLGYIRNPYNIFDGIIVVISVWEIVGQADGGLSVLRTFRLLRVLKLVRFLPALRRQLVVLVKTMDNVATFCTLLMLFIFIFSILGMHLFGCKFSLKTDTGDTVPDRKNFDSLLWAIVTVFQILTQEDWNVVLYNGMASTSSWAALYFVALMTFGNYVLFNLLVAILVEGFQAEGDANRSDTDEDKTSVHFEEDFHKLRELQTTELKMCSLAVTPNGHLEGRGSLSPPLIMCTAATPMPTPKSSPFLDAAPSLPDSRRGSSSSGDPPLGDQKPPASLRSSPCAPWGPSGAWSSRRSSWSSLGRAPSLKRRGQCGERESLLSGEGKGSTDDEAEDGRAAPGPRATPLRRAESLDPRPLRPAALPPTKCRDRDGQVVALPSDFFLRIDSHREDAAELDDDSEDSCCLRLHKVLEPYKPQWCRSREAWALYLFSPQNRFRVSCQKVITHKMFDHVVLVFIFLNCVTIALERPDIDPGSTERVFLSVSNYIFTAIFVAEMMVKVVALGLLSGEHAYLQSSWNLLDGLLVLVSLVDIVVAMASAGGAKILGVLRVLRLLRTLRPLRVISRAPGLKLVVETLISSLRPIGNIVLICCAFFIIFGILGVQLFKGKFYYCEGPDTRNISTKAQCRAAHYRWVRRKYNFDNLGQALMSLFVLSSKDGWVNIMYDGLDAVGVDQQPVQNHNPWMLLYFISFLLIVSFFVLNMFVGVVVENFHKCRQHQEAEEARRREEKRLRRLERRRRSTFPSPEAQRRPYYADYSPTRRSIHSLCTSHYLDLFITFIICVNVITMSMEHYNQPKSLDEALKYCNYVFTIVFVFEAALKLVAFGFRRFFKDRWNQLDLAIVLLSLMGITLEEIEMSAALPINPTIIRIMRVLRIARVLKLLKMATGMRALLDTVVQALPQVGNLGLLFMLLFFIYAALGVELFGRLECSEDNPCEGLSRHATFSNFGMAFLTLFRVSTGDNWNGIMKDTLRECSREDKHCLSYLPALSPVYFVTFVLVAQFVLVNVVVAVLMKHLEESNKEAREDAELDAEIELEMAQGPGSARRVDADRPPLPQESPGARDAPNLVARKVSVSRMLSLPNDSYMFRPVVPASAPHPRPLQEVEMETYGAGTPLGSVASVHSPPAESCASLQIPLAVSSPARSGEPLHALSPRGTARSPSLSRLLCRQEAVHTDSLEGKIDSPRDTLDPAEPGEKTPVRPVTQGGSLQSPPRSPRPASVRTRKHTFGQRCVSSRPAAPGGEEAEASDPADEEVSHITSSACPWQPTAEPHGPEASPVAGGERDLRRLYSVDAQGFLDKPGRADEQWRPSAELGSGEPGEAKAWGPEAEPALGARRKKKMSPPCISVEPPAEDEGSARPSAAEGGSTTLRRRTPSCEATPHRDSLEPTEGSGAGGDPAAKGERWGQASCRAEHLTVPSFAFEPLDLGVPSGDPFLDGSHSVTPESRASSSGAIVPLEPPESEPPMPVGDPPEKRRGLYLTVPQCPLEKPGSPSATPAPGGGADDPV
CYP2C19 activ = human CYP2C19 activators, primary screen, biochemical, luminescence; Cytochrome P450 2C19 (Homo sapiens), P33261; recombinant CYP2C19, luciferin-H EGE luminescence; stronger effect = higher value; 0 = fully inhibited enzyme, 1 = untreated enzyme; activation factor at 5 µM; 96,000 tested, under 10 active;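 active = activation factor of at least 2 at 5 µM in the primary screen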;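 also: 0 = wells with 2.5 mM tranylcypromine and 1 = vehicle-only wells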
CYP2C9 inh = blockers of cytochrome P450 2C9 activity – biochemical, luminescence, ADME assay, primary screen; CYP2C9 Supersomes, luciferin-H conversion; inhibition, % at 5 µM; 20% of 96,000 active; AID 777, 2007;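 active = blocking of liver enzyme CYP2C9 beyond about 50% at 5 µM, limit read from the data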
CYP2C19 inhib = blockers of cytochrome P450 2C19 activity – biochemical, luminescence, ADME assay, primary screen; P33261; CYP2C19 Supersomes, luciferin-H EGE luminescence, 30 min; inhibition, % at 5 µM; 21% of 96,000 active; AID 778, 2007;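 active = CYP2C19 inhibition above a set limit at 5 µM in the primary screen, cut at about 50% in these data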;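 also: plate controls were negative control wells for no effect and 2.5 mM tranylcypromine positive control for full effect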
CYP2C9 act = human CYP2C9 activators, primary screen, biochemical, luminescence. Cytochrome P450 2C9 (Homo sapiens), P11712. recombinant CYP2C9, luciferin-H conversion; stronger effect = higher value; factor 1 = untreated enzyme, 0 = blocked. activation factor at 5 µM. 1.4% of 96,000 active;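 active = activation factor of 2 or more for CYP2C9 at a 5 µM dose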;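 also: 0 = sulfaphenazole-blocked wells and 1 = vehicle-only wells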
Active calls of the source: *; . = no result given. Rows were chosen to be rich in hits. Some 27% of all compounds tested hit in one or more screens of this group.

SMILES	Cav32 inh	CYP2C19 activ	CYP2C9 inh	CYP2C19 inhib	CYP2C9 act
Cc1ccc(C(=O)N2c3ccc(F)cc3CCC2C)o1 (stereo unspecified)	.	0.5	27	53*	0.7
CCOC(=O)N1CCC(N(CCOC)C(=O)Nc2ccc(Cl)c(Cl)c2)CC1	-2.5	0.6	15	40	0.8
CN1CCN(CCCNC(=O)c2cc3c(-c4ccc(Cl)cc4)nn(C)c3s2)CC1	1	1	13	-2	0.9
COCCNC(=O)C(c1ccc(C)o1)N(CC1CCCO1)C(=O)Cn1nnc2ccccc21 (stereo unspecified)	-0.088	1.1	-5	-9	1.1
Nc1nnc(SCc2ccccc2)n1-c1ccccc1	0.34	.	.	.	.
CC(=O)NC1=NN(C(C)=O)C(C)(c2cccs2)S1 (stereo unspecified)	0.7	.	.	.	.
CCO[C@H]1OC(C(=O)N2CCOCC2)=C[C@@H](c2ccc(Br)cc2)[C@@H]1CCCO	0.38	.	.	.	.
CCOC(=O)c1cnc(SC)nc1Oc1cccc(NS(=O)(=O)c2ccc(F)cc2)c1	-1.8	0.7	77*	26	0.2
CCCCc1ccc(CC2S/C(=C(\C#N)C(=O)N3CCOCC3)N(c3ccccc3)C2=O)cc1 (stereo unspecified)	-3.9*	0.9	32	7	0.7
Cc1n[nH]c(C)c1CCCOc1ccccc1	-0.59	0.1	60*	87*	0.4
COc1ccccc1CNC(=O)C(CC(C)C)NC(=O)C1CCC(C)CC1 (stereo unspecified)	-5.8*	0.9	16	10	0.8
Cc1nc2ccc(S(=O)(=O)NC(C(=O)NCc3ccco3)C(C)C)cc2s1 (stereo unspecified)	-0.02	0.9	13	6	0.9
Cc1ccsc1C(=O)OCC(=O)NCc1ccc2c(c1)OCO2	0.52	0.4	72*	60*	0.3
O=c1cc(Cn2ccnc2)c2cc3c(cc2o1)CCC3	-0.48	0	48	100*	0.5
CCc1ccccc1NC(=O)C1C(c2ccccc2)C1(Cl)Cl (stereo unspecified)	-7.6*	0.5	-17	45	1.2
O=C(NOC(=O)c1ccccc1Cl)c1cccs1	0.0062	1.1	51*	-10	0.5
Cc1ccccc1NC(=O)NCCCN1CCN(c2ccccc2)CC1	1.8	0.9	39	8	0.6
CC1=C(C(=O)OCCOC(C)C)C(c2cccnc2)C2=C(CCCC2=O)N1 (stereo unspecified)	1.6	0.3	56*	70*	0.4
O=C(NCC1CCCO1)C1C2C=CC3(CN(Cc4cccs4)C(=O)C13)O2 (stereo unspecified)	0.66	1	17	3	0.8
Cc1c(N=c2c(=O)c3ccccc3c2=O)c(=O)n(-c2ccccc2)n1C	-0.13	.	.	.	.
c1ccc(N2CCN(c3nc4ccccc4n4cnnc34)CC2)cc1	-2.5	0.3	49	65*	0.5
O=C(NCCc1ccccc1)c1ncn[nH]1	0.15	0.9	-8	6	1.1
O=C(CN1CCCc2ccccc21)NC(=O)NCc1ccco1	-1.5	0.3	46	69*	0.5
COc1ccc(OC)c(C(=O)CSc2nnc(-c3ccc(OC)c(OC)c3)o2)c1	0.59	1.1	-26	-8	1.3
Cc1[nH]c2ccccc2c1/C=N/Nc1nc(Nc2ccc(F)cc2)nc(N2CCOCC2)n1	0.28	1	-25	1	1.3
SMILES	Cav32 inh	CYP2C19 activ	CYP2C9 inh	CYP2C19 inhib	CYP2C9 act
CCCc1nc2c(nnn2Cc2ccccc2)c(=O)[nH]1	0.64	0.2	0	78*	1
Cc1nc(N)sc1-c1csc(Nc2ccccc2)n1	-0.39	0.2	83*	85*	0.2
COc1ccc2c(c1)C=C(C(=O)NCc1ccc(Cl)cc1)CO2	-6.7*	0.5	62*	53*	0.4
CCCCOc1ccc(S(=O)(=O)N2CCCCCC2)cc1	-2.4	0.1	94*	93*	0.1
CCOc1ccccc1CNC(=O)c1cc2oc3ccccc3c2n1C	-1.7	0.7	-86	34	1.9
CCOC(=O)c1cccc(NC(=O)CS(=O)(=O)Cc2nc(-c3cccc(OC)c3)oc2C)c1	-5.2*	0.6	76*	45	0.2
CCOC(=O)C(C(=O)OCC)[C@@H]1CS(=O)(=O)C[C@H]1C(C(=O)OCC)C(=O)OCC	-0.24	0.6	8	44	0.9
Cc1ccc(Cn2nc(C)c(NC(=O)C3(C)CC3(Br)Br)c2C)cc1 (stereo unspecified)	-1	.	.	.	.
COc1ccc2nc(C(F)(F)C(F)(F)F)c(C#N)c(N)c2c1	0.63	1	26	2	0.7
COc1ccc(-c2cc(C(=O)N3CCN(c4ccccc4)CC3)c3ccccc3n2)cc1OC	-1.1	0.1	93*	89*	0.1
O=S(=O)(Cc1ccccc1)NCc1cccnc1	0.051	1	0	-4	1
CCOc1ccc2nc(SCC(=O)N3CCCCCC3)c(C#N)cc2c1	-0.35	0.8	69*	18	0.3
Clc1ccc(Cn2c(-c3cccnc3Cl)nc3ccccc32)c(Cl)c1	-3	0.4	58*	60*	0.4
COc1ccc(C2C3=C(N=C4SCC(=O)N42)c2ccccc2CC3)cc1 (stereo unspecified)	-3.2	0	91*	95*	0.1
CC(Nc1cccc2ccccc12)C(=O)N/N=C/c1ccccn1 (stereo unspecified)	-0.33	0.1	-14	86*	1.1
Cc1nc(-c2ccccc2)nc2[nH]c(C(C)C)cc(=O)c12	0.0064	0.8	81*	15	0.2
CCN(CC)S(=O)(=O)c1ccc(C(=O)NCc2nnc(SCC(=O)OC)n2C)cc1	-3.8*	1	1	0	1
O=C(N/N=C/c1ccco1)/C(=C/c1cccc([N+](=O)[O-])c1)NC(=O)c1ccccc1	0.062	0.3	11	69*	0.9
CCOC(=O)CC(=O)CSc1nc2ccccc2c(=O)n1-c1ccc(C(=O)NCCOC)cc1	2.2	0.3	78*	74*	0.2
Cc1ccc(S(=O)(=O)NCCSc2nnnn2-c2ccccc2)cc1	-2.6	.	.	.	.
O=C1CSC(c2cn(-c3ccccc3)nc2-c2cc3ccccc3oc2=O)N1Cc1ccccc1 (stereo unspecified)	-0.089	1.1	30	-12	0.7
Cn1nnnc1SCC(=O)Nc1nc(-c2ccccc2)c(-c2ccccc2)o1	-0.2	1	-7	-1	1.1
O=C(c1cc2ccccc2oc1=O)N1CCN(c2ccc(N3CCOCC3)nn2)CC1	.	1	11	0	0.9
COc1ccc(-c2nnnn2CCc2ccccc2)cc1	-0.13	0	71*	98*	0.3
CCOC(=O)C1CCN(C(=O)Cc2ccc(C)cc2)CC1	0.46	0.8	52*	21	0.5
Cc1nc(N2CCOCC2)c2cc(-c3ccccc3)sc2n1	-0.8	0.7	44	34	0.6
CN(C)CCCC1(O)c2ccccc2C=Cc2ccccc21	-0.017	.	.	.	.
